Measurements reported in PubChem BioAssay (EPA / NIEHS).
Several values for one entry are separate records, joined by “and”; a condition that tells them apart may be missing. Equal values may be shown once. Records with an inconclusive call do not appear. The source holds several records for some structures; these can differ, active in one and inactive in another. Activity calls are given as the source filed them. Rule for the calls: active = hit-call score of the fitted dose curve at least 0.9, where 1 is the maximum; inconclusive = response in the unintended direction; inactive = score below 0.9.

How the values were obtained:
[1] = target: human Thyroid hormone Receptor alpha (TRa), THRA (gene 7067) (UniProt P10827); test: ATG_hTRa_XSP1: Attagene TRANS-FACTORIAL Multi-Species (XSP1) HepG2 Assay for human Thyroid hormone Receptor alpha (TRa) (AID 2283805)
human Thyroid hormone Receptor alpha (TRa), THRA (gene 7067), sequence (P10827 whole entry, looked up, the tested form may be a part): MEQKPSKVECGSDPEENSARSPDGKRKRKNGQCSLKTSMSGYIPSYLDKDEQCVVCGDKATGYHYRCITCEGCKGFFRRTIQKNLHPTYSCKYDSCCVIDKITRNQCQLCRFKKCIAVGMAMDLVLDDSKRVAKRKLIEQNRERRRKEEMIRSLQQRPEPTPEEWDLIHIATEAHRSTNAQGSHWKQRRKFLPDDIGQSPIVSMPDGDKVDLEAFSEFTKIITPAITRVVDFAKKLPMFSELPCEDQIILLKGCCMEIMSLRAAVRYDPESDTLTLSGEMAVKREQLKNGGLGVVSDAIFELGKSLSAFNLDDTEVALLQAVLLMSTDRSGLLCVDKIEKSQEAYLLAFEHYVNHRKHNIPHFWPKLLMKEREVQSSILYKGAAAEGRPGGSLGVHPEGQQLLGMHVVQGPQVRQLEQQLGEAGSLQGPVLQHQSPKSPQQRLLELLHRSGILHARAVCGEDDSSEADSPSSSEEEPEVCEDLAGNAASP
In short: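 Reporter transcripts from the human TRa-Gal4 TRANS unit quantified by RT-PCR, fluorescent labeling and capillary electrophoresis after 24 hours of chemical exposure in transfected HepG2 cells; medium contains 3 nM 6-alpha-fluorotestosterone. Positive direction fit against DMSO.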

[2] = tested on: turtle Thyroid Hormone Receptor, alpha (TRa), gene 101949057; test: ATG_trTRa_XSP1: Attagene TRANS-FACTORIAL Multi-Species (XSP1) HepG2 Assay for turtle Thyroid Hormone Receptor, alpha (TRa) (AID 2283806)
In short: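 After 24 h chemical exposure, reporter transcripts were measured by RT-PCR with fluorescent primer extension, HpaI digestion and capillary electrophoresis. Cells were transiently transfected HepG2 expressing exogenous NR-Gal4 chimeras; medium contained 3 nM 6-alpha-fluorotestosterone; fitted upward relative to DMSO.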

[3] = target: zebrafish Thyroid Hormone Receptor alpha (TRa), thraa (gene 30670) (UniProt Q98867); test: ATG_zfTRa_XSP1: Attagene TRANS-FACTORIAL Multi-Species (XSP1) HepG2 Assay for zebrafish Thyroid Hormone Receptor alpha (TRa) (AID 2283807)
zebrafish Thyroid Hormone Receptor alpha (TRa), thraa (gene 30670), sequence (Q98867 whole entry, looked up, the tested form may be a part): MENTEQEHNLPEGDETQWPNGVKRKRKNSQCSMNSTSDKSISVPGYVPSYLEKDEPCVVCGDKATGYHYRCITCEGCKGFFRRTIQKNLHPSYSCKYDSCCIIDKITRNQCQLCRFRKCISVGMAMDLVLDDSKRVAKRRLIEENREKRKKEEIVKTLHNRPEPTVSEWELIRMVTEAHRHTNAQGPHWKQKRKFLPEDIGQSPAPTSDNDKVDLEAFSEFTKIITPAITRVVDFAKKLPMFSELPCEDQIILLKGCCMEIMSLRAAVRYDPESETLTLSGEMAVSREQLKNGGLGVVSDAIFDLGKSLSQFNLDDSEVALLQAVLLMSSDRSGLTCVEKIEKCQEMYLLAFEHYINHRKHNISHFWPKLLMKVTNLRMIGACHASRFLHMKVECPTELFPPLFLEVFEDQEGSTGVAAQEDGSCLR
In short: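 Reporter transcripts driven by a chimeric zebrafish TRa–Gal4 protein were measured by RT-PCR with fluorescent labelling and capillary electrophoresis. These came from transiently transfected HepG2 cells after 24 h chemical exposure, with 3 nM 6-alpha-fluorotestosterone added; baseline was DMSO.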

[4] = target: human Thyroid hormone Receptor beta (TRb), THRB (gene 7068) (UniProt P10828); test: ATG_hTRb_XSP1: Attagene TRANS-FACTORIAL Multi-Species (XSP1) HepG2 Assay for human Thyroid hormone Receptor beta (TRb) (AID 2283808)
human Thyroid hormone Receptor beta (TRb), THRB (gene 7068), sequence (P10828 whole entry, looked up, the tested form may be a part): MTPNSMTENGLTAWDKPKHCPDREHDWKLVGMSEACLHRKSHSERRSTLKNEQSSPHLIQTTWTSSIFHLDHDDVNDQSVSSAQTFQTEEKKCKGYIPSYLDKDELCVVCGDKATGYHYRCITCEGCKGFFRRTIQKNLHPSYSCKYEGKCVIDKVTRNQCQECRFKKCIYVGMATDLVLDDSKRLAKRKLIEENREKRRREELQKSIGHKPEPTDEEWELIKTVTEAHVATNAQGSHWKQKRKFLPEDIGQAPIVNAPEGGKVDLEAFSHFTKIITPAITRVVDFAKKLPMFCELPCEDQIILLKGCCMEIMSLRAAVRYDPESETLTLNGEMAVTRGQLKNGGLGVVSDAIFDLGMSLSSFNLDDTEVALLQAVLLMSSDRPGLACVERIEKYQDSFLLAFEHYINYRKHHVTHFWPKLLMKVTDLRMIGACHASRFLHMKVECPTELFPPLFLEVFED
In short: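 Readout is reporter mRNA induction measured by RT-PCR, fluorescent labelling and capillary electrophoresis, fitted upward relative to DMSO. Transiently transfected human HepG2 cells expressing NR-Gal4 chimeras were dosed for 24 h, medium containing 3 nM 6-alpha-fluorotestosterone.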

[5] = target: zebrafish Thyroid Hormone Receptor beta (TRb), thrb (gene 30607) (UniProt Q9PVE4); test: ATG_zfTRb_XSP1: Attagene TRANS-FACTORIAL Multi-Species (XSP1) HepG2 Assay for zebrafish Thyroid Hormone Receptor beta (TRb) (AID 2283809)
zebrafish Thyroid Hormone Receptor beta (TRb), thrb (gene 30607), sequence (Q9PVE4 whole entry, looked up, the tested form may be a part): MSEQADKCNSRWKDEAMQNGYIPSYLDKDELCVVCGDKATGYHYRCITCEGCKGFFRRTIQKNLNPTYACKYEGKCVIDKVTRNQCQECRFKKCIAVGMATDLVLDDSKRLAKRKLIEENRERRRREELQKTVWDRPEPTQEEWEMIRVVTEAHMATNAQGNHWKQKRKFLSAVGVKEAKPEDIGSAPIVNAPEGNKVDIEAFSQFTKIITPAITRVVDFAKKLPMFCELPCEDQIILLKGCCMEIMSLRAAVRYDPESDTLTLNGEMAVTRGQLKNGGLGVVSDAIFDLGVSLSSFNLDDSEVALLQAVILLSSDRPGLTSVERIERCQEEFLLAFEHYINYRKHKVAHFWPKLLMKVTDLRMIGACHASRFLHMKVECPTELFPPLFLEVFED
In short: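 HepG2 cells transiently transfected with multiplexed GAL4-UAS reporter units expressing chimeric zebrafish TRb–Gal4. Dosed 24 h with 3 nM 6-alpha-fluorotestosterone present; reporter mRNA measured by RT-PCR, HpaI digestion and capillary electrophoresis; gain of signal versus DMSO.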

[6] = ATG_XTT_Cytotoxicity_XSP1: Cytotoxicity Assessment in the Attagene TRANS-FACTORIAL Multi-Species (XSP1) HepG2 Assay (AID 2283810)
In short: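 XTT viability readout taken at 24 hours post-dosing in HepG2 liver cells co-treated with 3 nM 6-alpha-fluorotestosterone. Signal loss relative to DMSO controls reflects cytotoxicity.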

[7] = target: GAL4 Transcription Factor (Internal Marker), GAL4 (gene 855828) (UniProt P04386); test: ATG_GAL4_XSP2: Attagene TRANS-FACTORIAL Multi-Species (XSP2) HepG2 Assay for GAL4 Transcription Factor (Internal Marker) (AID 2283814);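 note: GAL4 reporter mRNA background control in MRTU transfected cells not a receptor target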
GAL4 Transcription Factor (Internal Marker), GAL4 (gene 855828), sequence (P04386 whole entry, looked up, the tested form may be a part): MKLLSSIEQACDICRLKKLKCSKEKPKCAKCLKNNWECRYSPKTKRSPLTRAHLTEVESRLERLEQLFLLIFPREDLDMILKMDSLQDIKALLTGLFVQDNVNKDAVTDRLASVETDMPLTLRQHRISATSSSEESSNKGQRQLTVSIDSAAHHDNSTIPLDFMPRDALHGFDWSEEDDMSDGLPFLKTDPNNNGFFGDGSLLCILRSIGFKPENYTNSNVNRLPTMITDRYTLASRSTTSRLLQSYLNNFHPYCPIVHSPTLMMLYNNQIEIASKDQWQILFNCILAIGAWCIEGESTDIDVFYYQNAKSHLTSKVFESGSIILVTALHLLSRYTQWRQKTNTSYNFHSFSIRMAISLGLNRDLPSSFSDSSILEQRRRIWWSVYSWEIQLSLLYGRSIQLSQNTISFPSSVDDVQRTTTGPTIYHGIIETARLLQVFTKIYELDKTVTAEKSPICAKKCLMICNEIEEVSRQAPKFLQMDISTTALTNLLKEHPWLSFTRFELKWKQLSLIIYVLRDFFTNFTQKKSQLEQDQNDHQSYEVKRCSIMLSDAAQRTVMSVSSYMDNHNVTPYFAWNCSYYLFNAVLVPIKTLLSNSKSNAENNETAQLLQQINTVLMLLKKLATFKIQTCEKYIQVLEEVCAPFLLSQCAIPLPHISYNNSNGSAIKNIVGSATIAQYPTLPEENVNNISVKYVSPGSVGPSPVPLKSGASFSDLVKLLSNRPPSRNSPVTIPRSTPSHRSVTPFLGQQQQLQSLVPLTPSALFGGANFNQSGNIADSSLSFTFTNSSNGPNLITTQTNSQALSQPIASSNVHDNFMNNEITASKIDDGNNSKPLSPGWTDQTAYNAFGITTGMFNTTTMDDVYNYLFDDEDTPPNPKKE
In short: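 Background-control readout: gain-of-signal fitted against DMSO. After 24 h exposure of transfected HepG2 (MRTU, GAL4-UAS reporters; 3 nM 6-alpha-fluorotestosterone, 1.5 nM norgestrel present), transcripts quantified by RT-PCR and capillary electrophoresis fluorescence.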

[8] = target: human Androgen Receptor (AR), AR (gene 367) (UniProt P10275); test: ATG_hAR_XSP2: Attagene TRANS-FACTORIAL Multi-Species (XSP2) HepG2 Assay for human Androgen Receptor (AR) (AID 2283820)
human Androgen Receptor (AR), AR (gene 367), sequence (P10275 whole entry, looked up, the tested form may be a part): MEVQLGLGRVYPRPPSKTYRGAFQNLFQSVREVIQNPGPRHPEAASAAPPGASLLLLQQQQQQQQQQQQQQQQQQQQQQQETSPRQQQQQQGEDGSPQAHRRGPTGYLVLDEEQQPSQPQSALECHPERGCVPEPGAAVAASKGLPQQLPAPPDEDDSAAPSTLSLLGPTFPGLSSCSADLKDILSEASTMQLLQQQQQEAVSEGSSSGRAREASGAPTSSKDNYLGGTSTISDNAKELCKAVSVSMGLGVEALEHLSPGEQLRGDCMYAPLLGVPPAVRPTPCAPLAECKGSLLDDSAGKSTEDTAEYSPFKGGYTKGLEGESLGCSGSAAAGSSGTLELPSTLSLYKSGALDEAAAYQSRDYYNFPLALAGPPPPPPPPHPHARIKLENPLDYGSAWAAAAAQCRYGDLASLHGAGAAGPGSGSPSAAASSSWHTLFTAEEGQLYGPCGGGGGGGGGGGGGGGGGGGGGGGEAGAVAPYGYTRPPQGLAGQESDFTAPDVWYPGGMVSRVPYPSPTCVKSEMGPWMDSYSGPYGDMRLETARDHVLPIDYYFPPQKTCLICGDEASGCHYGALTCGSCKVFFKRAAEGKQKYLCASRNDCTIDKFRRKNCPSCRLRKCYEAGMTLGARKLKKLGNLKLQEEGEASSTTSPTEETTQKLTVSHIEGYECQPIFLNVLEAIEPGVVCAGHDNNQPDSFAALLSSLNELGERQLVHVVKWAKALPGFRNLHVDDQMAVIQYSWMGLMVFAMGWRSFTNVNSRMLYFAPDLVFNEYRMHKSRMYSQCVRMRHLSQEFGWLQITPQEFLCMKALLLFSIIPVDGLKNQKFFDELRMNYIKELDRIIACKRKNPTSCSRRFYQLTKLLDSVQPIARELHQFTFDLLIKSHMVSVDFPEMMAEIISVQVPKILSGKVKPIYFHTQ
In short: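 Reporter transcripts were measured by RT-PCR and capillary electrophoresis 24 h post-dosing, with gain of signal fitted against DMSO. Transiently transfected HepG2 cells expressed chimeric NR-Gal4 on GAL4-UAS reporters, with AR stimulated by 3 nM 6-alpha-fluorotestosterone and 1.5 nM norgestrel.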

[9] = tested on: turtle Estrogen Receptor (ERa), gene 101933533; test: ATG_trERa_XSP2: Attagene TRANS-FACTORIAL Multi-Species (XSP2) HepG2 Assay for turtle Estrogen Receptor (ERa) (AID 2283812);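 note: actives raise reporter signal above DMSO so AC50 reflects agonist activity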
In short: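 Readout is reporter mRNA quantified by RT-PCR with capillary electrophoresis after 24 h compound exposure, increase relative to DMSO. Uses transiently transfected human HepG2 liver cells carrying a chimeric turtle ERa-Gal4 receptor driving GAL4-UAS reporters.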

[10] = target: Estrogen receptor beta (Homo sapiens) (UniProt Q92731); test: ATG_hERb_XSP2: Attagene TRANS-FACTORIAL Multi-Species (XSP2) HepG2 Assay for human Estrogen Receptor (ERb) (AID 2283813);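 note: actives raise reporter mRNA above DMSO so AC50 reflects agonist induction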
Estrogen receptor beta (Homo sapiens), sequence (Q92731 whole entry, looked up, the tested form may be a part): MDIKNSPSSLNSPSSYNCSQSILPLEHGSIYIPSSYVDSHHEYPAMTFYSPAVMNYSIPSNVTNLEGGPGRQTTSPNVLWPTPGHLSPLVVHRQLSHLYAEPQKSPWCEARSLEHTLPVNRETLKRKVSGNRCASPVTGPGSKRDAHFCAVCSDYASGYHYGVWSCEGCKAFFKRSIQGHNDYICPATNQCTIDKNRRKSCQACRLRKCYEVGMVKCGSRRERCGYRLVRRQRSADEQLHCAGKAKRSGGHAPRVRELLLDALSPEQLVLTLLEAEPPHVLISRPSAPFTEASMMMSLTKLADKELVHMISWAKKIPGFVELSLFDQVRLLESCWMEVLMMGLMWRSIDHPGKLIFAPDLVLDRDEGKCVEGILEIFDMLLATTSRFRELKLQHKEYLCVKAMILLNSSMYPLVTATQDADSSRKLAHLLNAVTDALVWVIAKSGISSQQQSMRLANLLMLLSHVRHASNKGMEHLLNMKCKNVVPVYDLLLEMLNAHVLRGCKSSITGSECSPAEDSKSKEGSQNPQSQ
In short: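 Transient TRANS reporter system in HepG2: after 24 h of chemical, RNA is reverse-transcribed, reporter cDNA amplified, FAM-labelled and sized by capillary electrophoresis. Induction of the human ERb-Gal4 reporter is measured relative to DMSO.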

[11] = target: chicken Estrogen Receptor (ERa), ESR1 (gene 396099) (UniProt P06212); test: ATG_chERa_XSP2: Attagene TRANS-FACTORIAL Multi-Species (XSP2) HepG2 Assay for chicken Estrogen Receptor (ERa) (AID 2283817);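 note: actives raise reporter signal above DMSO so AC50 reflects ER activation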
chicken Estrogen Receptor (ERa), ESR1 (gene 396099), sequence (P06212 whole entry, looked up, the tested form may be a part): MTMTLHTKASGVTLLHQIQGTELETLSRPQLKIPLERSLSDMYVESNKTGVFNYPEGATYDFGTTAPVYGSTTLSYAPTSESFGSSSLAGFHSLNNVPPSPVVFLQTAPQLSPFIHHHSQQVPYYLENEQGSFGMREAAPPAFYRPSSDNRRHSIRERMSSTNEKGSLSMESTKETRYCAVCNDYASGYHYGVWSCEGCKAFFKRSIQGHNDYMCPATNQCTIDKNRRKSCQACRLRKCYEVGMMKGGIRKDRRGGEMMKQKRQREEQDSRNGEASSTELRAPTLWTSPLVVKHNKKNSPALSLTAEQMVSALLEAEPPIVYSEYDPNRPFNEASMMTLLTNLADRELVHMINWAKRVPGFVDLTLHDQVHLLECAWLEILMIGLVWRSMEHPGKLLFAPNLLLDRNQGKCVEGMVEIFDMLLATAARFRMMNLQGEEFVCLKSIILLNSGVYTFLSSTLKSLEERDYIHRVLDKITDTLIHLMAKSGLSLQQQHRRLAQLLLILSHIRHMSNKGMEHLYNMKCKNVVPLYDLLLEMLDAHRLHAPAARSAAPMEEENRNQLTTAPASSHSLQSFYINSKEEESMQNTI
In short: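 Reporter mRNA induction read by RT-PCR, fluorescent labelling and capillary electrophoresis after 24 h exposure; positive-direction fit against DMSO baseline. HepG2 cells transfected with multiplexed GAL4-UAS units including chicken ERa chimera; medium contained 3 nM 6-alpha-fluorotestosterone plus 1.5 nM norgestrel.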

[12] = tested on: zebrafish Androgen Receptor (AR), gene 100005148; test: ATG_zfAR_XSP2: Attagene TRANS-FACTORIAL Multi-Species (XSP2) HepG2 Assay for zebrafish Androgen Receptor (AR) (AID 2283825);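 note: hits raise reporter mRNA above DMSO so AC50 reflects agonist-type gain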
In short: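 After 24 h compound exposure in medium with 3 nM 6-alpha-fluorotestosterone plus 1.5 nM norgestrel, HepG2 cells carrying zebrafish AR–GAL4 reporter constructs were assessed for reporter mRNA gain by RT-PCR and capillary electrophoresis.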

[13] = target: Estrogen receptor (Homo sapiens) (UniProt P03372); test: ATG_hERa_XSP2: Attagene TRANS-FACTORIAL Multi-Species (XSP2) HepG2 Assay for human Estrogen Receptor (ERa) (AID 2283827)
In short: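 Trans-activation of exogenous human ERa-Gal4 chimera read in HepG2 as reporter transcript after 24 h exposure; medium included 3 nM 6-alpha-fluorotestosterone and 1.5 nM norgestrel. Quantified by RT-PCR with capillary electrophoresis, positive-direction fitting against DMSO.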

[14] = ATG_M_19_XSP2: Attagene TRANS-FACTORIAL Multi-Species (XSP2) HepG2 Assay for M32 Transcription Factor (Internal Marker) (AID 2283822)
In short: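 Internal background marker in a multi-species nuclear receptor TRANS panel: transfected HepG2 cells exposed 24 h, with 3 nM 6-alpha-fluorotestosterone and 1.5 nM norgestrel present. Readout is RT-PCR of reporter transcripts resolved by capillary electrophoresis, gain-of-signal versus DMSO.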

Measured: AC50

CCN(CC)CCOc1ccc(C(=C(Cl)c2ccccc2)c2ccccc2)cc1
inactive: [7] | [8]
active: [1] 1930 nM | [2] 1130 nM | [3] 2960 nM | [4] 2020 nM | [5] 1570 nM | [6] 31400 nM

CC(=O)O[C@]1(C(C)=O)CC[C@H]2[C@@H]3C=C(Cl)C4=CC(=O)[C@@H]5C[C@@H]5[C@]4(C)[C@H]3CC[C@@]21C
inactive: [2] | [3] | [4] | [5] | [6]

Cc1c(C)c2c(c(C)c1O)CCC(C)(COc1ccc(CC3SC(=O)NC3=O)cc1)O2 (centres undefined)
inactive: [9] | [10] | [11] | [12] | [13]

CC(=O)[C@@]1(O)CC[C@H]2[C@@H]3CCC4=CC(=O)CC[C@]4(C)[C@H]3CC[C@@]21C
active: [9] 37.4 µM and 11.9 µM | [10] 100000 nM | [11] 38.3 µM and 14.9 µM
inactive: [10] | [7] | [14]
